Molecules are shown by their SMILES. Records with an inconclusive call do not appear. Entries that show only a call come without a potency. Calls of active or inactive are those of the source. The call rests on the fitted dose curve; in most records, active means well fitted inhibition curve with a large enough effect; inconclusive means small, poorly fitted or top-dose-only effect; inactive means flat fitted curve, though single readings scatter.

Calcium and integrin-binding protein 1 (Homo sapiens), sequence (Q99828 whole entry, looked up): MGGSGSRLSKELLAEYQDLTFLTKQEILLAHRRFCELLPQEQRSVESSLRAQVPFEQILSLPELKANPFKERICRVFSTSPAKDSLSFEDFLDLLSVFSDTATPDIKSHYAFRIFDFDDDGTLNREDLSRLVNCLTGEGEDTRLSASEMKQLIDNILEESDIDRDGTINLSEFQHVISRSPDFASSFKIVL

The test addresses Calcium and integrin-binding protein 1 (Homo sapiens) (UniProt Q99828). Put plainly: Primary qHTS for Identification of Calcium Integrin Binding Protein 1 (CIB1) Competitor (AID 1508620). Further: top concentration of the series differs between compounds. The settings on record: CIB1-GST / FITC-alphaIIb peptide fluorescence polarization; series mostly up to 57.7 µM. The gist of the method:
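Fluorescence polarization competition: GST-tagged CIB1 (1 uM final) preincubated with compound 15 min at room temperature, then FITC-labelled alphaIIb peptide (100 nM final) added. After 15 min at room temperature, polarization read at Ex 480/Em 540.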
Background: qHTS replaces the single test concentration by a dilution series.
As for `C=CC(C)(C)O[C@@H]1O[C@H](CO[C@@H]2OC[C@](O)(CO)[C@H]2O)[C@@H](O)[C@H](O)[C@H]1O`, the Potency entry was “inactive”.
Regarding `COc1cc([C@@H]2Oc3c(OC)cc(CCCO)cc3[C@@H]2CO[C@@H]2O[C@H](CO)[C@@H](O)[C@H](O)[C@H]2O)ccc1O`, the Potency entry is “inactive”.
To `C/C(=C\CO)CC/C=C(\C)C(=O)O[C@H]1[C@H](OC2OC=C(C(=O)O)C3CCC(C)(O)C23)O[C@H](CO)[C@@H](O)[C@@H]1O` (stereo not given in full) belongs “inactive”; to `C[C@H]1C[C@H]2[C@@H]3CCC4=CC(=O)C=C[C@]4(C)[C@@]3(F)[C@@H](O)C[C@]2(C)[C@@]1(O)C(=O)COP(=O)(O)O`, “inactive”.
For the compound `COc1cc(C2Oc3c(OC)cc(CCCO[C@@H]4O[C@H](CO)[C@@H](O)[C@H](O)[C@H]4O)cc3C2CO)ccc1O` (stereo not given in full), the Potency entry is “inactive”.
As for `C=C1C[C@@]23CC[C@@H]4[C@](C)(C(=O)O)CCC[C@@]4(C)C2=CC[C@H]1C3`, the entry is “inactive”; as for `CCC(=O)NS(=O)(=O)c1ccc(-c2c(-c3ccccc3)noc2C)cc1`, “inactive”.
To `C[C@@H]1CCN(C(=O)CC#N)C[C@@H]1N(C)c1ncnc2[nH]ccc12` belongs “inactive”; to `COc1cc(N2CCC(N(C)C)CC2)ccc1Nc1ncc(Cl)c(Nc2ccccc2P(C)(C)=O)n1`, “inactive”; to `Nc1c(Br)cc(Br)cc1CNC1CCC(O)CC1` (stereo not given), “inactive”.
Take `O=C(/C=C/c1ccc(O)cc1)OC[C@H]1O[C@@H](OC(=O)/C=C/c2ccccc2)[C@H](O)[C@@H](O)[C@@H]1O`: the Potency entry is “inactive”.
`C/C(=C\CCC(C(=O)O)C1CCC2(C)C3=C(CCC12C)C1(C)CCC(=O)C(C)(C)C1CC3)C(=O)O` (stereo not given): the Potency entry was “inactive”.
In the case of `COc1c(C)c(OCC=C(C)C)cc2c1C(=O)NC2=O`, the Potency entry is “inactive”.
On to `O=C(Nc1cccnn1)N1CCC(=Cc2cccc(Oc3ccc(C(F)(F)F)cn3)c2)CC1`, for which the Potency entry is “inactive”.
With `C[C@@H]1CC[C@]2(C)C(C[C@@H](O)[C@H](O)[C@]23CO3)[C@@]1(C)CCc1ccoc1` (stereo not given in full), the Potency result is “inactive”.
Consider `CC(=O)c1c(C)cc(O[C@@H]2O[C@H](CO)[C@@H](O)[C@H](O)[C@H]2O)cc1O`, for which the Potency entry was “inactive”.
Consider `CC(=O)N[C@H]1CCN(c2ccc(C3=NOC(CN[S+](=O)([O-])C(C)C)C3)cc2F)C1` (stereo not given in full), for which the Potency entry was “inactive”.
On to `CC(=O)O[C@H]1[C@H](C)[C@@H](O)[C@H]2[C@@H]1C=C(C(=O)O)[C@H]1C[C@@H]3[C@H]([C@H]21)[C@H]1C(=O)O[C@@H]2CC[C@@]3(C)O[C@]1(O)[C@@H]2C`, for which the Potency entry was “inactive”.
As for `COc1cc([C@H]2OC[C@]3(OC(C)=O)[C@@H](c4ccc(O[C@@H]5O[C@H](CO)[C@@H](O)[C@H](O)[C@H]5O)c(OC)c4)OC[C@H]23)ccc1O`, the Potency entry is “inactive”.
As for `O=C(NCc1ccc(OC(F)(F)F)cc1)C1c2ccccc2C(=O)N1C1CCOCC1` (stereo not given), the entry is “inactive”.
In the case of `COc1c(C(CC(C)C)OC(C)=O)ccc(Oc2c(O)cc(C)cc2/C=C/C(C)=O)c1C(=O)O` (stereo not given), the Potency result is “inactive”.
With `OC[C@H]1O[C@@H](OC(CCCCc2ccc(O)cc2)CCc2ccc(O)cc2)[C@H](O[C@@H]2OC[C@](O)(CO)[C@H]2O)[C@@H](O)[C@@H]1O` (stereo not given in full), the Potency result was “inactive”.
`C[C@@H]1C/C=C/C=C\C=C\C=C\[C@H](O[C@@H]2O[C@H](C)[C@@H](O)[C@H](N)[C@@H]2O)C[C@@H]2O[C@](O)(C[C@@H](O)C[C@H]3O[C@@H]3/C=C/C(=O)O1)C[C@H](O)[C@H]2C(=O)O`: the Potency entry is “inactive”.
As for `COc1cc(C/C(=C/NC(C)=O)N(CC(=O)Cc2ccccc2)C(C)=O)cc2c1OCO2`, the entry is “inactive”.
On to `C=C(C)C(=O)O[C@H]1C[C@@](C)(OC(C)=O)[C@@]2(O)CC[C@@](C)(O)[C@H](OC(C)=O)[C@@]23OC(=O)C(COC)=C13`, for which the Potency result was “inactive”.
On to `CC/C=C\C[C@H]1C(=O)C=C[C@@H]1CCCCCCCC(=O)O`, for which the Potency entry was “inactive”.
On to `COC(=O)C1=CO[C@@H](O[C@@H]2O[C@H](CO)[C@@H](O)[C@H](O)[C@H]2O)[C@@H]2[C@@H](C(=O)OC)[C@@H](O)C(O)[C@H]12` (stereo not given in full), for which the Potency entry was “inactive”.
Take `C[C@@H]1O[C@@H](O[C@H]2[C@H](O[C@H]3[C@H](O[C@H]4CC[C@@]5(C)C(CC[C@]6(C)C5CC=C5[C@@H]7CC(C)(C(=O)O)C[C@@H](O)[C@]7(C)CC[C@]56C)[C@@]4(C)CO)O[C@H](C(=O)O)[C@@H](O)[C@@H]3O)O[C@H](CO)[C@H](O)[C@@H]2O)[C@H](O)[C@H](O)[C@H]1O` (stereo not given in full): the Potency result is “inactive”.
Consider `Nc1nc(CC(=O)Nc2ccc(CCNCC(O)c3ccccc3)cc2)cs1` (stereo not given), for which the Potency result is “inactive”.
Turning to `O=C(O[C@H]1[C@@H]2C=CO[C@@H](O[C@@H]3O[C@H](CO)[C@@H](O)[C@H](O)[C@H]3O)[C@@H]2[C@@]2(CO)O[C@@H]12)c1ccc(O)c(O)c1`, the Potency entry is “inactive”.
As for `OC[C@H]1O[C@@H](n2cnc3c2NC=NC[C@H]3O)C[C@@H]1O`, the entry is “inactive”; as for `C/C=C(\C)C(=O)OC[C@H]1O[C@H](O[C@H]2O[C@H](CO)[C@@H](OC(=O)/C(C)=C/C)[C@H](O)[C@H]2O[C@@H]2O[C@H](CO)[C@@H](O)[C@H](O)[C@H]2O)[C@H](O[C@@H]2O[C@H](CO)[C@@H](O)[C@H](O)[C@H]2O)[C@@H](O)[C@@H]1O`, “inactive”; as for `C/C=C/C=C/C=C/C(=O)O[C@@H]1C=C(CO)C(O)(C(=O)O)[C@@]2(C)CCCC(C)(C)[C@H]12` (stereo not given in full), “inactive”.
As for `COC1CC(=O)CCC(C)OC(=O)CC1O` (stereo not given), the entry is “inactive”.
Consider `COc1cc(-c2cccc(O)c2)cc2c1OCO2`, for which the Potency entry was “inactive”.
As for `CC(=O)OC[C@@]12[C@H](O)C[C@@H](C)[C@]3(C[C@@H](c4ccoc4)OC3=O)[C@H]1C[C@H](O)C[C@]21CO1`, the entry is “inactive”.
To `CC(C)C(=O)O[C@@H]1[C@@H](O)[C@@H](O[C@H]2O[C@H](CO)[C@@H](O)[C@H](O)[C@H]2O)O[C@H](CO)[C@H]1O` belongs “inactive”.
To `COCCN(C)Cc1ccc2nc3sc(C(=O)N(C)C4CCCCC4)cn3c2c1` belongs “inactive”; to `CCC[C@@H]1C[C@@H](C(=O)N[C@@H]([C@H]2O[C@H](SC)[C@H](O)[C@@H](O)[C@@H]2O)[C@@H](C)O)N(C)C1`, “inactive”.
Take `CCC[C@@H]1C[C@@H](C(=O)N[C@H](C(C)Cl)[C@H]2O[C@H](SC)[C@H](O)[C@@H](O)[C@H]2O)N(C)C1` (stereo not given in full): the Potency entry was “inactive”.

These data come from PubChem BioAssay (NCATS).
